Measured values published in the supplement of paper PMC6555819.

Tested on: RARa:RXR (NR concentration 270 nM, RXRa partner concentration 90 nM)
Experiment: PBM binding z-score (relative to random genomic background probes); higher = stronger binding; sequences stand for … in GC…GCGATTGACAGCGTAGAATGAAGG
Procedure, shortened: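 Antibodies against each partner of ligand-free nuclear receptor dimers (one per run) detected binding on custom Agilent 4×180K protein-binding microarrays after 1 h incubation. The double-stranded probes had 34-nt variable regions carrying direct-repeat seeds, single-nucleotide variants, half-site ablations and random human genomic background sequences. Binding z-scores, from regression-normalized fluorescence, use the random background probes as reference.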

Sequence | PBM binding z-score
CCTAGTTGGTCAAGGTCACGCACGCTATAGGTAC | 4.99
GATACAGGGTCATCTAGAGGCCAGAGTATGGAAA | 6.28
AGTCAAAGTTCACTAGGTTACGTAAGATTCAGCT | 4.08
CCAGACAGGTGAAAGGTAACTCACTCTGGTACGC | 1.84
ATCTCTAGGTGAAAGTTCAGTGAATCCCGAGGAT | 2.87
CAAACTAGGTCAAGGTCAAATTCGGTTTGTGCCA | 5.82
CAAACTAGGTCACGAAAGGTCAAAATCGAATGAC | 7.6
CCTACTGGGCCAAGGTCATTGACCAGTCAAAGCA | 3.95
TTAACAAGGTGAAAGGTCGTTGATGCACGCCTTG | 5.73
CCTGCTCGGTCAATGGTCAGCTAAAGCAGCTCGC | 0.252
CGTCAAAGTTCAAGGTAATGTAACAGAAAGCAGC | 3.38
CAAACTAGGTCAAAGGTCAAAGACGAGCCAACCA | 9.19
CCTACTGGGCCATTGAGAGGTCATTGATCATATG | 4.26
CCTGCTAGTTCATGGTCAGCTAATCTACAGTATG | 0.225
TCTAGTTCGTCACGGAGGTCACACACGACGGGTA | 5.11
AGAATGAGGTTAGCAAAGATCAGGGAAACGCTTG | 0.623
TAGCCTAGGTCATTCAGGGGCTAGTATAGAAAGC | 2.79
ACTCGGAGGACAAAGGTAAGAGCTACGCCAGTGA | -0.0753
TCATATAGGTAATCAGGTGAAAGTCCGTAAGTTA | 1.14
CCTACTGGGCCAAAGGTCATTGACTCCAATGCTC | 6.16
AAATGTAGGTTAAGGGTCATTCAGGTTGGTTCGC | 5.42
GGAACTAGGGCAAAGTTGATAGCATCTGTCGACG | 0.0303
